{"source": "PubChem BioAssay (NCI)", "key": {"[1]": {"assay": "NCI Yeast Anticancer Drug Screen. Data for the rad52 strain (AID 147);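 further: 0% = growth of vehicle-treated control cultures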", "conditions": "S. cerevisiae rad52 mutant growth inhibition, stronger effect = higher value", "in_short": "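Growth of repair-deficient yeast cells was compared between compound-treated and vehicle-treated cultures to give percent inhibition.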"}, "[2]": {"assay": "NCI Yeast Anticancer Drug Screen. Data for the wt1 strain (AID 149);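 further: 0% = growth of vehicle-treated wt1 cultures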", "conditions": "S. cerevisiae wt1 strain (SPY 50644) growth inhibition, stronger effect = higher value", "in_short": "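wt1 yeast, compound-treated; % growth inhibition vs vehicle control.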"}, "[3]": {"assay": "NCI Yeast Anticancer Drug Screen. Data for the rad50EPP+ strain (AID 151);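 further: 0% = growth of vehicle-treated control cultures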", "conditions": "S. cerevisiae rad50 mutant strain, stronger effect = higher value", "in_short": "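Measured: growth inhibition of rad50EPP+ yeast. Reference: vehicle-treated controls. Screen uses strains with defined genetic alterations in DNA damage repair or cell cycle control.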"}, "[4]": {"assay": "NCI Yeast Anticancer Drug Screen. Data for the mgt1 strain (AID 153)", "conditions": "S. cerevisiae mgt1 mutant growth inhibition, stronger effect = higher value", "in_short": "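Compounds were applied to mgt1 mutant yeast, and growth was then compared against vehicle-treated control cultures to give percent inhibition.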"}, "[5]": {"assay": "NCI Yeast Anticancer Drug Screen. Data for the rad50 strain (AID 155);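 further: 0% = growth of vehicle-only cultures of the same strain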", "conditions": "S. cerevisiae rad50 strain growth inhibition, stronger effect = higher value", "in_short": "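Genetically altered yeast (DNA repair pathway); compound treatment; growth inhibition vs vehicle ctrl.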"}, "[6]": {"assay": "NCI Yeast Anticancer Drug Screen. Data for the mec2-1 strain (AID 157)", "conditions": "S. cerevisiae mec2-1 strain, stronger effect = higher value", "in_short": "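Compounds were applied to mec2-1 yeast cells. Their growth was then compared with that of vehicle-treated cultures to give growth inhibition.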"}, "[7]": {"assay": "NCI Yeast Anticancer Drug Screen. Data for the sgs1 mgt1 strain (AID 161);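 further: 0% = growth of cultures given vehicle only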", "conditions": "S. cerevisiae sgs1 mgt1 strain, stronger effect = higher value", "in_short": "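Compounds are added to genetically altered yeast, and growth is compared with cultures given vehicle alone to give percent inhibition.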"}, "[8]": {"assay": "NCI Yeast Anticancer Drug Screen. Data for the CLN2oe strain (AID 163);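 further: 0% = growth of vehicle-only control cultures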", "conditions": "S. cerevisiae CLN2oe strain, stronger effect = higher value", "in_short": "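Cells of an engineered yeast line with disturbed cell-cycle regulation are treated with compound. Inhibition of growth is then calculated relative to the vehicle-treated reference.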"}, "[9]": {"assay": "NCI Yeast Anticancer Drug Screen. Data for the cln2 rad14 strain (AID 165);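 further: 0% = growth equal to vehicle treated cultures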", "conditions": "S. cerevisiae cln2 rad14 strain, stronger effect = higher value", "in_short": "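Strain: cln2 rad14 yeast, altered in cell cycle control and DNA damage repair. Read-out: growth inhibition vs vehicle.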"}, "[10]": {"assay": "NCI Yeast Anticancer Drug Screen. Data for the bub3 strain (AID 167)", "conditions": "S. cerevisiae bub3 mutant strain, stronger effect = higher value", "in_short": "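Yeast carrying a defined mutation is treated with each compound, and growth is compared with that of vehicle-exposed cells to give inhibition.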"}, "[11]": {"assay": "NCI Yeast Anticancer Drug Screen. Data for the wt2 strain (AID 169);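 further: 0% = growth of vehicle-treated yeast cultures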", "conditions": "S. cerevisiae wt2 strain growth inhibition, stronger effect = higher value", "in_short": "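Growth of compound-treated yeast is measured and expressed as inhibition relative to vehicle-only controls.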"}, "[12]": {"assay": "NCI Yeast Anticancer Drug Screen. Data for the mlh1 strain (AID 171);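 further: 0% = growth of vehicle-treated control cultures of the same strain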", "conditions": "S. cerevisiae mlh1 strain growth inhibition, stronger effect = higher value", "in_short": "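Test agents were incubated with yeast bearing a defined DNA damage repair or cell cycle control alteration; values are growth inhibition normalised to vehicle-treated cultures.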"}, "[13]": {"assay": "NCI Yeast Anticancer Drug Screen. Data for the sgs1 strain (AID 173);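 further: 0% = growth of vehicle-only control cultures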", "conditions": "S. cerevisiae sgs1 mutant, stronger effect = higher value", "in_short": "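Strain with an altered DNA repair or cell cycle pathway exposed to compound. Growth then measured. Value = inhibition versus vehicle control.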"}, "[14]": {"assay": "NCI Yeast Anticancer Drug Screen. Data for the mlh1 rad18 strain (AID 175)", "conditions": "S. cerevisiae mlh1 rad18 strain growth inhibition, stronger effect = higher value", "in_short": "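A repair-deficient yeast strain is exposed to test compound, and growth is scored relative to vehicle-treated controls.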"}, "[15]": {"assay": "NCI Yeast Anticancer Drug Screen. Data for the rad18 strain (AID 177)", "conditions": "S. cerevisiae rad18 mutant growth inhibition, stronger effect = higher value", "in_short": "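DNA-repair-defective yeast; compound treatment; growth inhibition scored against vehicle.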"}, "[16]": {"conditions": "at 5.0 µM (retest, dose inferred, filed as 0.5)"}, "[17]": {"conditions": "at 50.0 µM (retest, dose inferred, filed as 5.0)"}}, "note": "The panel holds about 79,000 compounds, 15% with a hit somewhere; the sample as a whole holds those more often. Values without a mark were called inactive. Activity calls are given as the source filed them. No stated cut-off is given here; in the data, active means growth inhibition above about 70%; inactive means the rest."}
{"compound": "CCCCN(CCC#N)c1ccc(/C=C/c2ccnc3ccccc23)cc1", "values": [{"measurement": "growth inhibition", "setting": "[1]; at 1.2 µM", "result": -6, "unit": "%"}, {"measurement": "growth inhibition", "setting": "[1]; at 3.7 µM", "result": -9, "unit": "%"}, {"measurement": "growth inhibition", "setting": "[1]; at 11.0 µM", "result": -9, "unit": "%"}, {"measurement": "growth inhibition", "setting": "[1]; at 33.0 µM", "result": 63, "unit": "%"}, {"measurement": "growth inhibition", "setting": "[1]; at 100.0 µM", "result": "79% (active)"}, {"measurement": "growth inhibition", "setting": "[2]; at 1.2 µM", "result": -6, "unit": "%"}, {"measurement": "growth inhibition", "setting": "[2]; at 3.7 µM", "result": -10, "unit": "%"}, {"measurement": "growth inhibition", "setting": "[2]; at 11.0 µM", "result": -13, "unit": "%"}, {"measurement": "growth inhibition", "setting": "[2]; at 33.0 µM", "result": 66, "unit": "%"}, {"measurement": "growth inhibition", "setting": "[2]; at 100.0 µM", "result": "85% (active)"}, {"measurement": "growth inhibition", "setting": "[3]; at 1.2 µM", "result": -3, "unit": "%"}, {"measurement": "growth inhibition", "setting": "[3]; at 3.7 µM", "result": 7, "unit": "%"}, {"measurement": "growth inhibition", "setting": "[3]; at 11.0 µM", "result": 30, "unit": "%"}, {"measurement": "growth inhibition", "setting": "[3]; at 33.0 µM", "result": 38, "unit": "%"}, {"measurement": "growth inhibition", "setting": "[3]; at 100.0 µM", "result": 26, "unit": "%"}, {"measurement": "growth inhibition", "setting": "[4]; at 1.2 µM", "result": -6, "unit": "%"}, {"measurement": "growth inhibition", "setting": "[4]; at 3.7 µM", "result": -9, "unit": "%"}, {"measurement": "growth inhibition", "setting": "[4]; at 11.0 µM", "result": 0, "unit": "%"}, {"measurement": "growth inhibition", "setting": "[4]; at 33.0 µM", "result": 62, "unit": "%"}, {"measurement": "growth inhibition", "setting": "[4]; at 100.0 µM", "result": "76% (active)"}, {"measurement": "growth inhibition", "setting": "[5]; at 1.2 µM", "result": -4, "unit": "%"}, {"measurement": "growth inhibition", "setting": "[5]; at 3.7 µM", "result": -7, "unit": "%"}, {"measurement": "growth inhibition", "setting": "[5]; [16]", "result": 36, "unit": "%"}, {"measurement": "growth inhibition", "setting": "[5]; at 11.0 µM", "result": -6, "unit": "%"}, {"measurement": "growth inhibition", "setting": "[5]; at 33.0 µM", "result": 46, "unit": "%"}, {"measurement": "growth inhibition", "setting": "[5]; [17]", "result": 30, "unit": "%"}, {"measurement": "growth inhibition", "setting": "[5]; at 50.0 µM", "result": -15.1, "unit": "%"}, {"measurement": "growth inhibition", "setting": "[5]; at 100.0 µM", "result": "72% (active)"}, {"measurement": "growth inhibition", "setting": "[6]; at 1.2 µM", "result": -9, "unit": "%"}, {"measurement": "growth inhibition", "setting": "[6]; at 3.7 µM", "result": -10, "unit": "%"}, {"measurement": "growth inhibition", "setting": "[6]; [16]", "result": 4, "unit": "%"}, {"measurement": "growth inhibition", "setting": "[6]; at 11.0 µM", "result": -9, "unit": "%"}, {"measurement": "growth inhibition", "setting": "[6]; at 33.0 µM", "result": 45, "unit": "%"}, {"measurement": "growth inhibition", "setting": "[6]; [17]", "result": "80% (active)"}, {"measurement": "growth inhibition", "setting": "[6]; at 50.0 µM", "result": -6.1, "unit": "%"}, {"measurement": "growth inhibition", "setting": "[6]; at 100.0 µM", "result": "80% (active)"}, {"measurement": "growth inhibition", "setting": "[7]; [16]", "result": -11, "unit": "%"}, {"measurement": "growth inhibition", "setting": "[7]; [17]", "result": "77% (active)"}, {"measurement": "growth inhibition", "setting": "[7]; at 50.0 µM", "result": 14.9, "unit": "%"}, {"measurement": "growth inhibition", "setting": "[8]; at 1.2 µM", "result": -8, "unit": "%"}, {"measurement": "growth inhibition", "setting": "[8]; at 3.7 µM", "result": -14, "unit": "%"}, {"measurement": "growth inhibition", "setting": "[8]; at 11.0 µM", "result": -22, "unit": "%"}, {"measurement": "growth inhibition", "setting": "[8]; at 33.0 µM", "result": -23, "unit": "%"}, {"measurement": "growth inhibition", "setting": "[8]; at 100.0 µM", "result": 22, "unit": "%"}, {"measurement": "growth inhibition", "setting": "[9]; [16]", "result": 2, "unit": "%"}, {"measurement": "growth inhibition", "setting": "[9]; [17]", "result": 12, "unit": "%"}, {"measurement": "growth inhibition", "setting": "[9]; at 50.0 µM", "result": -9.8, "unit": "%"}, {"measurement": "growth inhibition", "setting": "[10]; at 1.2 µM", "result": -7, "unit": "%"}, {"measurement": "growth inhibition", "setting": "[10]; at 3.7 µM", "result": -14, "unit": "%"}, {"measurement": "growth inhibition", "setting": "[10]; [16]", "result": -7, "unit": "%"}, {"measurement": "growth inhibition", "setting": "[10]; at 11.0 µM", "result": -13, "unit": "%"}, {"measurement": "growth inhibition", "setting": "[10]; at 33.0 µM", "result": -3, "unit": "%"}, {"measurement": "growth inhibition", "setting": "[10]; [17]", "result": "73% (active)"}, {"measurement": "growth inhibition", "setting": "[10]; at 50.0 µM", "result": -8.45, "unit": "%"}, {"measurement": "growth inhibition", "setting": "[10]; at 100.0 µM", "result": 53, "unit": "%"}, {"measurement": "growth inhibition", "setting": "[11]; at 1.2 µM", "result": -9, "unit": "%"}, {"measurement": "growth inhibition", "setting": "[11]; at 3.7 µM", "result": -12, "unit": "%"}, {"measurement": "growth inhibition", "setting": "[11]; at 11.0 µM", "result": -1, "unit": "%"}, {"measurement": "growth inhibition", "setting": "[11]; at 33.0 µM", "result": 69, "unit": "%"}, {"measurement": "growth inhibition", "setting": "[11]; at 100.0 µM", "result": "83% (active)"}, {"measurement": "growth inhibition", "setting": "[12]; at 1.2 µM", "result": -3, "unit": "%"}, {"measurement": "growth inhibition", "setting": "[12]; at 3.7 µM", "result": -6, "unit": "%"}, {"measurement": "growth inhibition", "setting": "[12]; at 11.0 µM", "result": 10, "unit": "%"}, {"measurement": "growth inhibition", "setting": "[12]; at 33.0 µM", "result": 55, "unit": "%"}, {"measurement": "growth inhibition", "setting": "[12]; at 100.0 µM", "result": "76% (active)"}, {"measurement": "growth inhibition", "setting": "[13]; at 1.2 µM", "result": -4, "unit": "%"}, {"measurement": "growth inhibition", "setting": "[13]; at 3.7 µM", "result": -5, "unit": "%"}, {"measurement": "growth inhibition", "setting": "[13]; at 11.0 µM", "result": 17, "unit": "%"}, {"measurement": "growth inhibition", "setting": "[13]; at 33.0 µM", "result": "73% (active)"}, {"measurement": "growth inhibition", "setting": "[13]; at 100.0 µM", "result": "84% (active)"}, {"measurement": "growth inhibition", "setting": "[14]; [16]", "result": 16, "unit": "%"}, {"measurement": "growth inhibition", "setting": "[14]; [17]", "result": "74% (active)"}, {"measurement": "growth inhibition", "setting": "[14]; at 50.0 µM", "result": 11.7, "unit": "%"}, {"measurement": "growth inhibition", "setting": "[15]; at 1.2 µM", "result": -3, "unit": "%"}, {"measurement": "growth inhibition", "setting": "[15]; at 3.7 µM", "result": -3, "unit": "%"}, {"measurement": "growth inhibition", "setting": "[15]; at 11.0 µM", "result": 1, "unit": "%"}, {"measurement": "growth inhibition", "setting": "[15]; at 33.0 µM", "result": 32, "unit": "%"}, {"measurement": "growth inhibition", "setting": "[15]; at 100.0 µM", "result": "77% (active)"}]}
